APE1 inh: inhibitors of human APE1 endonuclease. AID 2517. recombinant APE1, TAMRA/BHQ-2 abasic DNA cleavage fluorescence. P27695. 350,000 tested, 0.35% active. Potency, µM (highest dose often 65.8 µM), for the others: at the top dose activity change, negative = inhibition, usual class: inhibitors;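 also: potency is read from the fitted curve at half-maximal effect; plate controls were vehicle for no effect and reference inhibitor for full effect; nearly all actives have a fitted effect of over 55% in size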
Target sequence (P27695 whole entry, looked up): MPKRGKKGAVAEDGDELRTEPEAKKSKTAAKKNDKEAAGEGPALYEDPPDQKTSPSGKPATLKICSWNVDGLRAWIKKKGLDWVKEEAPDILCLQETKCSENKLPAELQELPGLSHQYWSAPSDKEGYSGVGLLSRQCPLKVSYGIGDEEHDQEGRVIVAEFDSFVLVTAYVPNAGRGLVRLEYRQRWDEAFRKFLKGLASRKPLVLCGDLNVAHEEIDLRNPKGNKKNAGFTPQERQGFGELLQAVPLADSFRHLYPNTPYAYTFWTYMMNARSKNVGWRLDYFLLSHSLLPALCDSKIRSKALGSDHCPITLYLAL
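Readout is kinetic fluorescence (ex 525, em 598 nm) from cleavage of 50 nM TAMRA/BHQ-2 THF abasic duplex by 0.75 nM APE1, compound added 15 min beforehand at RT.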
RECQ1 inh: RECQ1 (human) helicase inhibition. P46063. RECQ1 DNA unwinding, red fluorescence kinetic read. Potency, µM (highest dose often 57.3 µM), for inactives: top-dose activity, negative = inhibition, usual class: inhibitors. 240,000 tested, 0.54% active. AID 2549;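 also: potency is read from the fitted curve at half-maximal effect; plate controls were vehicle for no effect and no enzyme for full effect; nearly all actives have a fitted effect of over 30% in size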
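50 nM RECQ1T1 preincubated 15 min with compound in Tris pH 8.0 buffer with MgCl2, DTT, Tween-20 and 2.5 ug/ml poly(dI-dC); started with 200 nM TAMRA/BHQ-2 forked duplex and 2 mM ATP. Unwinding read as fluorescence (525/598 nm), two reads 2 h apart.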
BLM helicase inh: blocks DNA unwinding by human BLM helicase; P54132; recombinant BLM DNA unwinding, fluorescence dequenching; Potency, µM (titrated, usually from 56.1 µM), without a hit: at the highest dose activity change, negative = inhibition, most hits filed as inhibitors; 350,000 tested, 0.2% active; AID 2528;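 also: potency is read from the fitted curve at half-maximal effect; plate controls were vehicle for no effect and no enzyme for full effect; nearly all actives have a fitted effect of over 35% in size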
FEN1 inh: blocks human flap endonuclease 1 | Recombinant FEN1 flap cleavage, fluorescence, 15 min | Potency, µM (highest dose often 114 µM), inactives show at the top dose activity change, negative = inhibition, most hits filed as inhibitors | 390,000 tested, 0.35% active; also: potency is read from the fitted curve at half-maximal effect; nearly all actives have a fitted effect of over 65% in size
Target sequence (P39748 whole entry, looked up): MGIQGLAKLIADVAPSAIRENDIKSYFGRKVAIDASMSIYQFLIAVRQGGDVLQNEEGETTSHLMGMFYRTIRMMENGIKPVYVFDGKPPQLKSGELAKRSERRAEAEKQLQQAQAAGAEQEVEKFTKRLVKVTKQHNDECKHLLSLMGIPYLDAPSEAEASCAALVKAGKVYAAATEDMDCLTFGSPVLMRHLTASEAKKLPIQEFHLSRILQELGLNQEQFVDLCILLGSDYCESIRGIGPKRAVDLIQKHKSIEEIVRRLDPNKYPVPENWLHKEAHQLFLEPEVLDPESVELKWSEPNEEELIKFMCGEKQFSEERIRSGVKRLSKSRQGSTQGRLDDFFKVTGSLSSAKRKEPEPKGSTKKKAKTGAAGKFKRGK
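Enzyme 10 nM, 15 min RT preincubation with compound; start with substrate 50 nM final; reads at 0 and 15 min; qHTS titration, four-parameter Hill fit.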
PI5P4Ka inh: inhibitors of human PI5P4K alpha. P48426. AID 652105. 330,000 tested, 1.2% active. max response, %. PI5P4Kalpha enzyme, ADP-Glo luminescence, 60 min; hits give low values; active = max response of -50% or lower; inconclusive = between -30% and -50%; inactive = -30% or higher; also: value at the top dose of about 77 µM
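Enzyme plus substrate dispensed, test compounds pinned in, then ATP (5 microM final) added. After 60 min at RT, ADP-Glo reagent 1 for 45 min and reagent 2 for 30 min preceded luminescence imaging.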
WRN helicase inh: blocks human WRN helicase. WRN helicase unwinding, fluorescent forked duplex, kinetic. AID 651768. Potency, µM (highest dose often 114 µM), for inactives: at the highest dose activity change, negative = inhibition, actives largely listed as inhibitors. Q14191. 360,000 tested, 0.46% active; also: potency is read from the fitted curve at half-maximal effect; nearly all actives have a fitted effect of over 55% in size
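Kinetic red-fluorescence monitoring (525/598 nm) tracks WRN helicase activity after 100 nM fluorophore-quencher forked duplex and 2 mM ATP are added to 20 nM enzyme pretreated 15 min at room temperature with compound.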
Active calls of the source: *; i = inactive; ? = inconclusive; / = not tested or not shown; ! = a repeat was not active; [ ] = another dose, or the depositor's remark. Rows were chosen to be rich in hits. Some 1.5% of all compounds tested hit in one or more screens of this group. Unless noted, calls follow the shape of the dose curve; as a rule, active = well fitted curve in the direction sought with a large enough effect; inconclusive = small, poorly fitted or top-dose-only effect, or another doubt; inactive = no such curve, though single readings can be large; an effect the other way counts as inactive or inconclusive. Unless noted, % is scaled to controls: 0 for no effect and ±100 for the full control effect.

SMILES	APE1 inh	RECQ1 inh	BLM helicase inh	FEN1 inh	PI5P4Ka inh	WRN helicase inh
C=CCOc1ccc(/C=C2\SC(=S)N(NS(=O)(=O)c3ccc(C)cc3)C2=O)cc1	-16%	/	-16%	-20%	-55*	?
CCOc1ccc(S(=O)(=O)N(CC(=O)N/N=C/c2ccc(-c3ccc([N+](=O)[O-])cc3)o2)c2ccccc2)cc1	?	-24%	-18%	-19%	-67*	-30%
NC1=NC(=O)/C(=C\c2ccc(O)c([N+](=O)[O-])c2)S1	-1%	-11%	0%	-1%	-79*	-28%
Cc1ccc(CCNC(=O)c2cc3sccc3n2Cc2ccc(F)cc2)cc1	/	/	-4%	11%	/	/
CC(=O)c1ccc(NS(=O)(=O)c2ccc3[nH]c(=O)[nH]c3c2)cc1	/	/	2%	11%	/	/
COc1ccc(Br)cc1C1CC(=O)N2CN(Cc3ccccc3)CSC2=C1C#N (configuration not stated)	-7%	-3%	-12%	?	?	-23%
CCN(CC)C(=S)SSC(=S)N(CC)CC	2%	-3%	-8%	?	-78*	13%
COC(=O)N/N=C/c1ccc(OC(=O)/C=C/c2ccco2)cc1	-11%	-16%	-15%	12%	-51*	?
O=C(CSc1nc2c(c(=O)[nH]1)CCCC2)Nc1ccccc1C(F)(F)F	/	/	-2%	-13%	/	/
Cn1nnnc1Sc1ncnc2scc(-c3ccccc3)c12	-2%	-15%	-8%	3%	-52*	-17%
O=C(NC1CCCCC1)C(c1ccc(-c2ccccc2)cc1)n1c(=O)c(-c2ccco2)nc2ccccc21 (configuration not stated)	/	/	/	/	-92*	-22%
Nc1c(Br)cc(Br)c2c1C(=O)c1c(cccc1S(=O)(=O)O)C2=O	/	/	/	?	-57*	?
O=C1Nc2ccccc2C1=Nc1ccc(S(=O)(=O)Nc2nccs2)cc1	-5%	1%	-6%	50µM*	-79*	20µM*
O=C1C=CC(=O)N1c1ccc(OC(F)F)cc1	0%	0%	1%	-4%	?	32µM*
CC[C@H](C)[C@H](NC(=O)[C@H](Cc1ccc(O)cc1)NC(=O)[C@H](Cc1cnc[nH]1)NC(=O)[C@H](CCCNC(=N)N)NC(=O)[C@H](CC(C)C)NC(=O)[C@H](C)NC(=O)[C@H](CO)NC(=O)[C@H](Cc1ccc(O)cc1)NC(=O)[C@H](Cc1ccc(O)cc1)NC(=O)[C@H](CCCNC(=N)N)NC(=O)[C@H](C)NC(=O)[C@H](CC(C)C)NC(=O)[C@H](CC(=O)O)NC(=O)[C@H](CCC(=O)O)NC(=O)[C@H](C)NC(=O)[C@@H]1CCCN1C(=O)[C@H](C)NC(=O)[C@H](CC(=O)O)NC(=O)[C@H](CCC(=O)O)NC(=O)CNC(=O)[C@@H]1CCCN1C(=O)[C@H](CC(N)=O)NC(=O)[C@H](CC(=O)O)NC(=O)[C@@H]1CCCN1C(=O)[C@H](CCCCN)NC(=O)[C@H](CO)NC(=O)[C@@H]1CCCN1C(=O)[C@@H](N)Cc1ccc(O)cc1)C(=O)N[C@@H](CC(N)=O)C(=O)N[C@@H](CC(C)C)C(=O)N[C@H](C(=O)N[C@H](C(=O)N[C@@H](CCCNC(=N)N)C(=O)N[C@@H](CCC(N)=O)C(=O)N[C@@H](CCCNC(=N)N)C(=O)N[C@@H](Cc1ccc(O)cc1)C(N)=O)[C@@H](C)O)[C@@H](C)CC	1%	-4%	-7%	/	/	/
COc1ccc(C2=CC3=C(Br)C(=O)C(C)(OC(=O)c4ccc(Cl)nc4)C(=O)C3=CO2)cc1 (configuration not stated)	?	6%	4%	?	?	?
COCCn1c(-c2ccccc2)c(C)n2c3c(=O)n(C)c(=O)n(C)c3nc12	/	/	-2%	10%	/	/
COc1ccc(-c2cc(=S)ss2)cc1	/	/	-4%	/	/	/
CCCCn1c(C)cc2c(c1=O)C1O[C@](c3ccc(OC)cc3)(Cc3cc(OC)c(OC)cc31)O2	4.3µM*	/	-11%[12.4 µM]	/	/	/
O=C(O)c1cccc(N2C(=O)C=CC2=O)c1	/	/	/	/	?	-25%[11.6 µM]
O=C1N/C(=N/O)S/C1=C/c1cccnc1	8%	i	0%	15%	-55*	-2%
CN(C)CC/C=C1/c2ccccc2CSc2ccccc21	16%[21 µM]	/	/	/	/	/
O=C(O)C1Nc2c(Cl)cc(Cl)cc2C2C=CCC12 (configuration not stated)	13µM*	/	?	22µM*	-99*	10µM*
CCOC(=O)c1cccc(NC(=O)CCCn2c(C)c3cnn(-c4ccccc4)c(=O)c3c2C)c1	/	/	-2%	-14%	/	/
Nc1ccccc1S(=O)(=O)O	?	0%	/	/	/	/
SMILES	APE1 inh	RECQ1 inh	BLM helicase inh	FEN1 inh	PI5P4Ka inh	WRN helicase inh
CCOc1ccc(/C=C/c2nc(C#N)c(N3CCCCCC3)o2)cc1	/	/	-6%	13%	/	/
COc1ccc2c(c1)-c1nc(/N=C/c3ccc(O)c(OC)c3)sc1CC2	-2%	-3%	-4%	-14%	6	79µM*
O=C(OC1CCCCC1)c1ccc2c(c1)C1C=CCC1C(C(=O)O)N2 (configuration not stated)	?	7.9µM*	16µM*	/	/	/
COc1cc(/C=C2\SC(=O)N(Cc3ccc(F)cc3)C2=O)cc([N+](=O)[O-])c1O	-4%	i	4%	?	?	-14%[11.6 µM]
Cc1c(CCO)sc[n+]1CCc1ccccc1	/	/	/	-1%	/	/
CN(CC(=O)O)c1ccc(C=O)cc1	/	/	/	-10%	/	/
O=C1Nc2ccccc2C1=NN1CCCCCC1	/	/	/	1%	-6	-28%
COc1c(O)cc2c(c1O)[C@@H]1O[C@H](CO)[C@@H](O)[C@H](O)[C@H]1OC2=O	8%	/	-2%	19%	1	-1%
CCOC(=O)C1=C(CSc2nc(-c3ccccc3)ccc2C#N)OC(N)=C(C#N)C1c1ccccc1 (configuration not stated)	-2%	22µM*	-17%	?	-24	-27%
CCCc1c(-c2ccc(O)cc2)nn(-c2ccc(O)cc2)c1-c1ccc(O)cc1	12%	-36%	-10%	-2%	-53*	0%
O=C(C[n+]1cc(Br)cc(Br)c1)c1ccc2ccccc2c1	/	/	/	-8%	/	/
O=c1[nH]c(=S)[nH]c2n[nH]nc12	/	/	/	-22%	/	/
CN1CCN(C(c2ccc(C(F)(F)F)cc2)c2cc(Cl)c3cccnc3c2O)CC1 (configuration not stated)	19%	/	-14%	/	/	/
COC(=O)COc1ccc(Oc2nc(NC(C)(C)C)nc(N(C)C)n2)nn1	/	/	0%	-11%	/	/
Clc1cccc(Cc2c(-c3ccco3)nc3ccc(Cl)cn23)c1	/	/	/	/	-65*	-34%
C#CCNC(=O)C1=C[C@H](c2ccc(C#C)cc2)C[C@H](OCc2ccc(CO)cc2)O1	/	/	/	0%	-59*	-12%
Fc1ccc(-c2csc(=S)[nH]2)cc1	8%	i	-4%	-15%	-51*	-35%
N#C/C(=C\c1ccc(O)c(O)c1)C(=O)NCCCCc1ccccc1	?	10µM*	?	/	/	/
CCOC(=O)C1=C(C)N(CCCCCC(=O)O)C(=O)NC1c1ccccc1Cl (configuration not stated)	?	1%	-3%	0%	0	1%
